Source: PubChem BioAssay
The list is not random: actives were taken first. Their share in the collection is about 3.4%.
FBW7 activator: human FBW7 E3 ligase activation, primary screen | Q969H0 | normalized activity (activation), % at 26.1 µM | AlphaScreen FBW7–phospho-cyclin E peptide binding, activator screen | 0.13% of 650,000 active; in the data active = normalized activity above about 1.9%;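 note: purified mutant Fbw7 with reduced substrate affinity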
TEAD-YAP inh: TEAD-YAP interaction inhibition; 1.4% of 640,000 active; HEK-TIYL cells, TEAD-Gal4/YAP UAS-luciferase luminescence; inhibition, % at 9.12 µM; in the data active = inhibition above about 32%;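 note: 0% = median of test compound wells and 100% = reference inhibitor wells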
GPR151 ag: activates the human receptor GPR151; Q8TDV0; PathHunter beta-arrestin GPR151 cells, luminescence; activation, % at 11.2 µM; 1% of 650,000 active; AID 1508602; in the data active = activation above about 4.9%;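 note: 0% = median of compound wells and 100% = cells with positive control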
MITF inh: human MITF inhibition, primary screen; AlphaScreen MITF homodimerization, bead proximity signal; inhibition, % at 2.6 µM; AID 1259374; O75030; 0.91% of 650,000 active; in the data active = inhibition above about 50%;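 note: 0% = vehicle wells with protein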
Target sequence (O75030 whole entry, looked up): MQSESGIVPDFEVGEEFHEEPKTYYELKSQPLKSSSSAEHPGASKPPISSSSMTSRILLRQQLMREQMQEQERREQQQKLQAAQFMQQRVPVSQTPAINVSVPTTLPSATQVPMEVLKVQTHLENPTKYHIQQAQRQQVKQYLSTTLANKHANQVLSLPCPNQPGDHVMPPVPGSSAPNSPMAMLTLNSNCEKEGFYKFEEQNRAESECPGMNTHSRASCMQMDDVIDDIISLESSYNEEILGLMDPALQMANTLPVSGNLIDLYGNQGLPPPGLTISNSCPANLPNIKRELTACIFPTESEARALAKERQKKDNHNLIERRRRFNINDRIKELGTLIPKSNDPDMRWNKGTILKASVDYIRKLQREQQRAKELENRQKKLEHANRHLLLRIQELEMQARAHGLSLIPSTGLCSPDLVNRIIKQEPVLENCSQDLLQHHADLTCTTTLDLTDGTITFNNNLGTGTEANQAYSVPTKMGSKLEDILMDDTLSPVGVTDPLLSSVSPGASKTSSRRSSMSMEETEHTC
GPR151 conf act: human GPR151 activation, confirmation screen; shares compounds with GPR151 ag; GPR151 PathHunter beta-arrestin cells, luminescence, 90 min; % of EA-reagent control over plate median; activation, % at 11.2 µM; 6,700 tested, under 10 active; AID 1508609;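 active = mean percent activation across replicates above the confirmation screen cutoff of 4.91%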
GPR119 ag: GPR119 activation, counter-screen for GPR151 activators. shares compounds with GPR151 ag. GPR119 PathHunter beta-arrestin cells, luminescence, 90 min; 0 = compound-well median, 100 = enzyme-acceptor control. activation, % at 11.2 µM. 0.3% of 6,700 active;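 active = mean percent activation in the counterscreen above 29.09%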;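 note: counterscreen on off-target GPR119 to flag nonselective hits from the GPR151 activator screen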
The depositor's hits bear a star.

How did O=C(N/N=C/c1cccc2ccccc12)c1ccccc1[N+](=O)[O-] do in these assays?
FBW7 activator: 0; TEAD-YAP inh: 3; GPR151 ag: 11*; MITF inh: 10; GPR151 conf act: 0; GPR119 ag: -5

How did COc1ccc(/C=C(\C#N)c2ccccn2)c(OC)c1OC do in these assays?
FBW7 activator: 0; TEAD-YAP inh: -44; GPR151 ag: 1; MITF inh: 1

What do the screens show for `CCOc1ccccc1CN(CCc1ccc2c(c1)OCO2)Cc1cc(OC)c(OC)cc1OC`?
FBW7 activator: 0; TEAD-YAP inh: 1; GPR151 ag: -1; MITF inh: 14

Results for Oc1ccc(Cl)cc1CN1CCCC(N2CCOCC2)C1 (centres undefined) ?
FBW7 activator: 0; TEAD-YAP inh: -10; GPR151 ag: -1; MITF inh: 3

Results for Cc1ccc(OCC(=O)OCc2c(C)noc2C)cc1C ?
FBW7 activator: 0; TEAD-YAP inh: 7; GPR151 ag: 8.0*; MITF inh: -3; GPR151 conf act: 0; GPR119 ag: 4

How did Cc1cccc(OCC(=O)Nc2cccc(C(=O)O)c2C)c1 do in these assays?
FBW7 activator: 0; TEAD-YAP inh: -10; GPR151 ag: 6.0*; MITF inh: -7; GPR151 conf act: 0; GPR119 ag: 5

How did COc1ccc(C(=O)N/N=C/c2ccco2)cc1 do in these assays?
FBW7 activator: 0; TEAD-YAP inh: -32; GPR151 ag: 6.9*; MITF inh: 21; GPR151 conf act: 0; GPR119 ag: -7

What do the screens show for `CN(C)c1ccccc1-c1cnc2c(NCc3cccs3)nccn12`?
FBW7 activator: 0; TEAD-YAP inh: 5; GPR151 ag: -1; MITF inh: 12

Results for CCOC(=O)c1ccccc1NC(=O)CC(C)CC(=O)O (centres undefined) ?
FBW7 activator: 0; TEAD-YAP inh: -6; GPR151 ag: 5.9*; MITF inh: 5; GPR151 conf act: 1; GPR119 ag: 5

What do the screens show for `CC(C)n1cnc2c(NCCO)nc(-c3ccc(C(N)=O)cc3)nc21`?
FBW7 activator: 0; TEAD-YAP inh: 5; GPR151 ag: 0; MITF inh: 16

Results for CCOc1cccc(C2CC(c3cccc(OC)c3)=NC(c3ccc(OC)c(Br)c3)N2)c1O (centres undefined) ?
FBW7 activator: 0; TEAD-YAP inh: -14; GPR151 ag: -1; MITF inh: 5

What do the screens show for `Cc1cc(C(=O)NN2CCOCC2)c(C)o1`?
FBW7 activator: 0; TEAD-YAP inh: 3; GPR151 ag: 7.6*; MITF inh: 8; GPR151 conf act: 0; GPR119 ag: 7

How did C=CCn1c(COc2cccc(C)c2C)n[nH]c1=S do in these assays?
FBW7 activator: 0; TEAD-YAP inh: 4; GPR151 ag: 5.0*; MITF inh: 4; GPR151 conf act: 0; GPR119 ag: 1

How did COc1cc(C(=O)NC(CCSC)C(=O)N2CCC(C)CC2)cc(OC)c1OC (centres undefined) do in these assays?
FBW7 activator: 1; TEAD-YAP inh: 0; GPR151 ag: 0; MITF inh: 19

Results for O=C(COc1ccc(/C=C2/NC(=O)N(c3ccccc3)C2=O)cc1Cl)Nc1ccccc1 ?
FBW7 activator: 0; TEAD-YAP inh: -12; GPR151 ag: 9.0*; MITF inh: -6; GPR151 conf act: -1; GPR119 ag: -14

How did CCOC(=O)c1ccccc1NC(=O)Nc1ccc(F)cc1 do in these assays?
FBW7 activator: 0; TEAD-YAP inh: -1; GPR151 ag: 7.5*; MITF inh: -5; GPR151 conf act: 0; GPR119 ag: 4

How did CCOc1ccccc1C(=O)Nc1ccc2c(c1)N(CCOC)CCC2 do in these assays?
FBW7 activator: 0; TEAD-YAP inh: 7; GPR151 ag: 9.4*; MITF inh: 5; GPR151 conf act: 1; GPR119 ag: -2

What do the screens show for `CCC1Sc2cc(S(=O)(=O)CCC(=O)NCc3cccnc3)ccc2NC1=O` (centres undefined)?
FBW7 activator: 0; TEAD-YAP inh: 10; GPR151 ag: 7.5*; MITF inh: 0; GPR151 conf act: 0; GPR119 ag: 4

What do the screens show for `O=C(CCCn1c(=O)oc2ccccc21)NNC(=O)COc1ccc(F)cc1`?
FBW7 activator: 0; TEAD-YAP inh: -1; GPR151 ag: 5.7*; MITF inh: 13; GPR151 conf act: 0; GPR119 ag: -8

Results for COc1ccc(-c2nc3ccccc3c(=O)n2NCc2ccc(Br)cc2)cc1OC ?
FBW7 activator: 0; TEAD-YAP inh: -17; GPR151 ag: 1; MITF inh: 2

Results for Cc1ccc(-c2csc(NC(=O)C3C4CCC(C4)C3C(=O)O)n2)cc1C (centres undefined) ?
FBW7 activator: 0; TEAD-YAP inh: -14; GPR151 ag: 0; MITF inh: 1

What do the screens show for `O=C(Nc1cc(-c2cccs2)nn1CCO)C1c2ccccc2Oc2ccccc21`?
FBW7 activator: 0; TEAD-YAP inh: 4; GPR151 ag: 8.0*; MITF inh: 0; GPR151 conf act: 0; GPR119 ag: 9

How did COc1cc([N+](=O)[O-])cc(/C=N/NC(=O)c2cc(-c3ccccc3)n[nH]2)c1O do in these assays?
FBW7 activator: 0; TEAD-YAP inh: 2; GPR151 ag: 0; MITF inh: 22

What do the screens show for `COc1ccc(-c2nnc(NC(=O)c3ccccc3C)s2)c(OC)c1`?
FBW7 activator: 0; TEAD-YAP inh: 1; GPR151 ag: 5.8*; MITF inh: 7; GPR151 conf act: 1; GPR119 ag: 0

What do the screens show for `O=C(C(=O)N1CCN(c2cccc(Cl)c2)CC1)N1CCCCC1`?
FBW7 activator: 0; TEAD-YAP inh: 3; GPR151 ag: 5.3*; MITF inh: -13; GPR151 conf act: -1; GPR119 ag: 0

How did Cc1c(C(=O)C(=O)NC(C)C)c2ccccc2n1C do in these assays?
FBW7 activator: 0; TEAD-YAP inh: -2; GPR151 ag: 6.3*; MITF inh: 6; GPR151 conf act: 0; GPR119 ag: 3

Results for O=C(CN(Cc1ccccc1)S(=O)(=O)c1ccc(Br)cc1)Nc1ccccc1Cl ?
FBW7 activator: 0; TEAD-YAP inh: -2; GPR151 ag: 6.0*; MITF inh: -5; GPR151 conf act: 1; GPR119 ag: 4
